Compound activity deposited in PubChem BioAssay by several laboratories.
TRPM1 prom inh = inhibitors of MITF-driven TRPM1 promoter in melanoma cells. AID 488899. SK-MEL-5 TRPM1 promoter luciferase, 24 h. hit rate 0.83% among 330,000. inhibition, % at 12.5 µM;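 active = mean inhibition across replicates of 60% or more, whatever share of single replicates reaches that level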
Peg3 prom inh = inhibitors of Peg3 promoter; HeLa PEG-Prom luciferase reporter, luminescence, overnight; hit rate 1.7% among 360,000; inhibition, % at 20 µM;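 active = inhibition of at least 50% at 20 µM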
CF NFkB block = cystic fibrosis NF-kB activation inhibition | inhibition, % at 5 µM | hit rate 0.86% among 360,000 | KKLEB NF-kB-GFP reporter, PAF-induced, GFP fluorescence overnight;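 active = at least 50% inhibition at 5 µM, scaled per plate between neutral and stimulator controls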;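 note: PAF is a Pseudomonas aeruginosa culture filtrate used as stimulus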
KKLEB tox = reduces viability of KKLEB cystic fibrosis airway cells. KKLEB CF airway cells viability, ATPlite luminescence, overnight; stronger effect = lower value; cells stimulated with P. aeruginosa culture filtrate. activity change (cytotoxicity), % at 5 µM. hit rate 0.36% among 360,000;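 active = corrected activity change at or below -50% at 5 µM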
HIF-2a inh = inhibitors of HIF-2a | inhibition, % at 18.8 µM | hit rate 0.72% among 360,000 | 786-0 RCC cells HIF-2a reporter, luciferase luminescence, overnight | AID 624352;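 active = inhibition of the luminescence signal of 40% or more relative to plate controls, in a single-dose primary screen at 18.75 µM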
ABHD5-PLIN5 inh = ABHD5-PLIN5 protein interaction inhibition. hit rate 0.78% among 360,000. Split G. princeps luciferase complementation, luminescence, 4 h. inhibition, % at 4 µM. Q00G26+Q8WTS1;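 active = inhibition above the mean inhibition across every tested compound plus 3 SD, cut at about 22% in these data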
Target sequence (Q00G26 whole entry, looked up): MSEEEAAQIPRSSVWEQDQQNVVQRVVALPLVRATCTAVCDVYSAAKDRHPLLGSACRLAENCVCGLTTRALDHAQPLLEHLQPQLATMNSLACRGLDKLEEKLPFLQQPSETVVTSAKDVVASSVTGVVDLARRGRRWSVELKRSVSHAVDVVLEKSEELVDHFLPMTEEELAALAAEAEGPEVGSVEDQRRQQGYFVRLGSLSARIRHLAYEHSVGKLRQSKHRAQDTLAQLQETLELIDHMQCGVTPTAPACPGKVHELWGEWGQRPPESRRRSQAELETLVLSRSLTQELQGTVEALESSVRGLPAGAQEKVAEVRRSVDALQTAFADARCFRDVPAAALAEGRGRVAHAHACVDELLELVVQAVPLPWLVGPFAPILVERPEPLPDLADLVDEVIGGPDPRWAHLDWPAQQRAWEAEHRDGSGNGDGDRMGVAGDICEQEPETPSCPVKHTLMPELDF
Target sequence (Q8WTS1 whole entry, looked up): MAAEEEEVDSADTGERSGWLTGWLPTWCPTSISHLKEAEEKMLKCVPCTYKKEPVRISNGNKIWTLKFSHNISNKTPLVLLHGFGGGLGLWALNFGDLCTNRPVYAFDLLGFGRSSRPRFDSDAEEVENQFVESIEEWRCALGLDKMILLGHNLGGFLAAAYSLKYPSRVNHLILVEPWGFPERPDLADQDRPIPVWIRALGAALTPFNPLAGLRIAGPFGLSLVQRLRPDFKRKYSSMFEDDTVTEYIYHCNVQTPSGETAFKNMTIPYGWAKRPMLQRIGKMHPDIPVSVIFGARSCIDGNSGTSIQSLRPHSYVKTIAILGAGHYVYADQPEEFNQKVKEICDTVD
A number is an active result; 0 = inactive; - = no result given; ! = a repeat was not active. Rows were chosen to be rich in hits. Some 3.1% of all compounds tested hit in one or more screens of this group.

SMILES	TRPM1 prom inh	Peg3 prom inh	CF NFkB block	KKLEB tox	HIF-2a inh	ABHD5-PLIN5 inh
CC1CCC(C(C)C)C(OC(=O)COC(=O)c2cccn2C)C1 (centres undefined)	0	0	0	0	0	0
COc1ccc(C)cc1NC(=O)Nc1ccc(C(=O)N2CCCC2)cc1	0	0	0	0	0	0
O=C(CCCN1C(=O)/C(=C/c2cccc(Br)c2)SC1=S)Nc1ccccn1	0	62	0	0	66	0
OCc1ccccc1-c1cnc2sc(NCc3ccc(F)cc3)nn12	-	0	0	0	0	0
CCN(CC)S(=O)(=O)c1cccc(-n2c(O)c(C=Nc3ccccc3C(=O)O)c3ccccc3c2=O)c1	0	0	91	0	0	0
CCN1CCN(C2=C(NS(=O)(=O)c3ccccc3)C(=O)c3ccccc3C2=O)CC1	67	0	0	0	0	0
NCCOc1ccc(C23CC4CC(CC(C4)C2)C3)cc1	0	101	0	0	0	0
CCOC(=O)c1c(-c2ccccc2)oc2cc(CN(C)C)c(O)c(CN(C)C)c12	0	68	0	0	0	0
Cc1c(CCOC(=O)C2C3CC4CC(C3)CC2C4)sc[n+]1CC(=O)c1ccc(Br)cc1 (centres undefined)	95!	101	0	0	0	0
C#CCOCCOCCOCCNc1nc(N2CCN(C(=O)[C@H]([C@@H](C)O)n3cc(CCCCN)nn3)CC2)nc(N2CCN(C(=O)[C@H](CCCCN)n3cc(CCC(=O)O)nn3)CC2)n1	0	0	0	0	0	0
Cc1cc(C)cc(-n2ccnc2SCC(=O)O)c1	0	0	0	0	0	0
NC(=O)N=Nc1c2[nH]c3ccccc3nc-2c2ccccc12	0	71.8	0	0	0	0
CC(=O)c1ccc2noc(-c3cccc(F)c3)c2c1	0	0	0	0	0	22.5
CCOC(=O)COc1c(Cl)cc(/C=C2\N=C(C)OC2=O)cc1OC	0	0	0	0	0	0
Cc1cc(C)c(C(=O)/C=C/C=C/c2ccccc2)c(=O)[nH]1	0	0	0	0	0	0
CC(=O)Nc1ccc(/C=C2\CCc3ccccc3C2=O)cc1	0	0	0	-57.3	0	0
CC(=O)Nc1ccc(S(=O)(=O)NCCCN2CCOCC2)cc1	0	0	0	0	0	0
CC(C)(C)OC(=O)N1CCC(NC(=O)c2[nH]cnc2C(=O)Nc2ccccc2)CC1	0	52	0	0	0	0
O=C(Nc1cccc(NC(=O)c2ccc([N+](=O)[O-])o2)c1)c1ccco1	64	57	0	0	0	0
COC(=O)c1ccc(CNC(=O)c2sccc2-c2ccccc2)cc1	79.3	0	0	0	0	0
COc1ccc(CCn2c(SCC(=O)Nc3cc(C)on3)nc3ccccc3c2=O)cc1OC	0	0	64	-79	0	0
COc1ccc(OC)c2sc(N(CCN(C)C)C(=O)c3ccc4ccccc4c3)nc12	0	0	0	0	0	0
CCCn1c(C(C)NC(=O)c2ccccc2)nc2ccccc21 (centres undefined)	0	0	0	0	0	0
Cc1cccc(N2CCN(C(=O)CCC(=O)N3CC(C)Oc4ccccc43)CC2)c1C (centres undefined)	-	0	0	0	0	0
CCOc1ccc(N=C2NC(=O)/C(=C/C(=O)OC)S2)cc1	0	0	0	0	0	23
SMILES	TRPM1 prom inh	Peg3 prom inh	CF NFkB block	KKLEB tox	HIF-2a inh	ABHD5-PLIN5 inh
c1coc(-c2cnc3ccccc3n2)c1	-	0	0	0	0	0
Cc1cc(C)cc(OCc2nc3ncc(Br)cc3[nH]2)c1	0	0	0	-50	0	0
OC(c1ccc(F)c(F)c1)c1nc(-c2cccs2)cs1 (centres undefined)	-	0	0	0	0	0
COc1ccc(CN2CCC3CC2c2cc(Cl)ccc23)cc1 (centres undefined)	0	0	0	0	0	0
Cc1ccc(S(=O)(=O)N(C)c2ccc(OC(=O)CN3C(=O)NC4(CCCC4)C3=O)cc2)cc1C	0	0	0	0	0	0
COc1cccc(-n2nnnc2S(C)(=O)=O)c1	78	103	94	0	87	68
COC(=O)CSc1nc(N)c2c3c(sc2n1)C(c1ccccc1)SC(c1ccccc1)C3 (centres undefined)	0	0	0	0	88	0
CC(=O)OCC(=O)C1(O)CCC2C3CC(F)C4=CC(=O)CCC4(C)C3C(=O)CC21C (centres undefined)	0	0	0	0	0	0
O=C(Nc1ccc2oc(-c3cccnc3)nc2c1)c1ccc([N+](=O)[O-])o1	71	108	89	-58	0	0
CC(C)(C)C1CCc2c(sc3nc(SCC(=O)O)nc(N)c23)C1 (centres undefined)	0	0	0	0	55	0
Cc1cc(N/N=C/c2ccc(O)cc2)nc(NS(=O)(=O)c2ccccc2)n1	0	0	0	0	54	0
O=Nc1c(O)[nH]c2ccc(Cl)c(Cl)c12	0	57	0	0	0	0
COC(=O)c1cc(NC(=O)Cc2cc(OC)c(OC)c(OC)c2)cc(C(=O)OC)c1	0	0	0	0	0	0
N/C(=N\OC(=O)c1ccc(=O)n(Cc2ccccc2)c1)c1ccccn1	0	0	0	0	0	0
CC1(C)CC(=O)C(C=NCC2CCN(C(=S)Nc3cccc(Cl)c3)CC2)=C(O)C1	0	0	0	0	0	0
O=c1[nH]c(NCc2ccccc2)nc2c1CCC2	0	0	0	0	0	0
COc1ccccc1NS(=O)(=O)c1cccc(C(=O)N/N=C/c2ccc([N+](=O)[O-])o2)c1	86.1	0	0	0	0	0
CCCCN(C)Cc1cc(=O)oc2cc3c(cc12)CCCC3	0	0	0	0	0	0
CCc1cccc(NC(=O)CSC2=NS(=O)(=O)c3ccccc32)c1	0	68	0	0	0	0
Cc1cccc(-c2nnn3c2nc(NCCc2ccc(S(N)(=O)=O)cc2)c2ccccc23)c1	0	0	0	-52	0	0
CCSCC(C)(C)n1[nH]c2ccccc2c1=O	-	0	0	0	0	0
CCOC(=O)c1c(C)oc2cc(Cl)c(O)c(CN(C)C)c12	0	0	0	0	0	0
COc1cccc(N2CCN(C(=S)Nc3ccccc3)CC2)c1	0	110.2	0	0	0	0
CCOC(=O)c1sc(NC(=O)CN2CCN(c3ccccc3)CC2)nc1C	0	0	0	0	0	0
Cc1ccc(/C=C2\SC(=S)N(CCCC(=O)Nc3cccnc3)C2=O)cc1	0	0	0	0	70	0
COC(=O)CSCC(=O)Nc1nnc(-c2cccc(C)c2)s1	0	0	0	0	0	0
CCn1cc(C(=O)NCc2ccc3c(c2)OCO3)c(=O)c2cc(F)c(N3CCN(C(=O)c4ccco4)CC3)cc21	0	51	0	0	0	0
O=[N+]([O-])c1c(Nc2ccccn2)cc(Cl)c2nonc12	76	108	67	0	96	0
Cc1cc(C)nc(NC(=O)Cc2ccc(Br)cc2)n1	0	0	0	0	0	0
CCOC(=O)C1=C(C)N=C2c3ccccc3C(=O)C2C1c1ccc(Cl)cc1 (centres undefined)	0	0	0	0	0	0
